Results filed as inconclusive are left out. Values without a mark were called inactive. The source made the active and inactive calls. Calls come from the whole dose curve; as a rule, active = well fitted inhibition curve with a large enough effect; inconclusive = small, poorly fitted or top-dose-only effect; inactive = no such curve, though single readings can be large or run the other way.
Note: nearly all actives have a fitted effect of over 80% in size.
Potency is the fitted concentration of half-maximal effect.
Throughout, for activity change, negative = inhibition: 0% is about no effect.

N-terminal Xaa-Pro-Lys N-methyltransferase 1 (Homo sapiens), sequence (Q9BV86 whole entry, looked up): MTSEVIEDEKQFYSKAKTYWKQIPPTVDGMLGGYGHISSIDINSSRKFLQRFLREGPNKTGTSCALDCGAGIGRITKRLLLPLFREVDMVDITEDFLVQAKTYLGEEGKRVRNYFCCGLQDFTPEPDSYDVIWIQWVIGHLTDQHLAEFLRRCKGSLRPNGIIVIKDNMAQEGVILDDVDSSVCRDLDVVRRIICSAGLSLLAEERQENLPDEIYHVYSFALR

The target of this assay is N-terminal Xaa-Pro-Lys N-methyltransferase 1 (Homo sapiens) (UniProt Q9BV86). The experiment in a line: qHTS Assay for Inhibitors of N-terminal methyltransferase 1 (NTMT1): ThioGlo3 Assay Confirmatory Screen, Round 1. To be noted: NTMT1 SAHH-coupled ThioGlo3 fluorescence, 30 min; series mostly up to 56.8 µM. In a few lines:
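Human NTMT1 at 125 nM was preincubated 1 min at room temperature with compounds at various concentrations or 1 uM RCC1-6 control. Substrate mix (100 uM SAM, 10 uM SAHH, 15 uM ThioGlo3) was added, and fluorescence (Ex 340/Em 450 nm) was read at start and after 30 min, normalized to background.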
On to `Nc1ncnc2c1ncn2C1OC(COP(=O)(O)O)C(O)C1O` (stereo unspecified), for which the Potency entry is “inactive”.
`CC(C)=CCNc1ncnc2c1ncn2[C@@H]1O[C@H](CO)[C@@H](O)[C@H]1O`: the Potency is 13.6 µM (active).
The same measure, in the same setting: for `Nc1ncnc2c1nc(Cl)n2[C@@H]1O[C@H](CO)[C@@H](O)[C@@H]1O` the value was “inactive”; for `COc1cc2nc(N3CCCCC3)nc(NC(C)C)c2cc1OC`, 24.1 µM (active).
Regarding `Nc1ncnc2c1ncn2[C@@H]1O[C@H](COP(=O)(O)OP(=O)(O)O)[C@@H](O)[C@H]1O`, the Potency entry is “inactive”.
On the same count and under the same terms, the value for `COc1cc2c(NC3CCN(C)CC3)nc(N3CCCN(C)CC3)nc2cc1OCc1ccccc1` was 19.2 µM (active); that for `N#Cc1ccc(COC[C@H]2O[C@@H](n3c(NCc4ccc(Cl)c(Cl)c4)nc4c(N)ncnc43)[C@@H](O)[C@@H]2O)cc1` was “inactive”; that for `COc1cc2c(NC3CCN(C(C)C)CC3)nc(N3CCC(F)(F)CC3)nc2cc1OCCCN1CCCC1` was 24.1 µM (active).
Still for that read-out and setting: the value for `Nc1nc2c(ncn2[C@@H]2O[C@H](CO)[C@@H](O)[C@@H]2O)c(=O)[nH]1` was “inactive”; that for `COc1cc2c(NC3CCN(CC4CCCCC4)CC3)nc(N3CCCCC3)nc2cc1OCCOCCN(C)C` was 24.1 µM (active); that for `COc1cc2c(NC3CCN(C)CC3)nc(N3CCCN(C)CC3)nc2cc1OCCOCCN1CCCC1` was 27.1 µM (active).
Take `OC[C@H]1O[C@@H](n2cnc3c(N[C@H]4C[C@H]5CC[C@@H]4C5)ncnc32)[C@H](O)[C@@H]1O`: the Potency entry is “inactive”.
Turning to `COc1cc2c(NC3CCN(CC4CCCCC4)CC3)nc(N3CCCN(C(C)C)CC3)nc2cc1OCCCN1CCCCC1`, the Potency is 24.1 µM (active).
Consider `COc1cc2c(NC3CCN(CC4CCCCC4)CC3)nc(N3CCCN(C)CC3)nc2cc1OCCOCCN(C)C`, for which the Potency is 24.1 µM (active).
Same read-out and setting: the value for `CNCCCOc1cc2nc(N3CCCN(C)CC3)nc(NC3CCN(C)CC3)c2cc1OC` was 24.1 µM (active); that for `COc1cc2c(NC3CCN(C(C)C)CC3)nc(N3CCCN(C)CC3)nc2cc1OCCCN(C)C` was 24.1 µM (active).
On the same count and under the same terms, for `CCN1CCCN(c2nc(NC3CCN(C(C)C)CC3)c3cc(OC)c(OCCCN4CCCCC4)cc3n2)CC1` the value was 24.1 µM (active); for `OC[C@H]1O[C@@H](n2cnc3cncnc32)[C@H](O)[C@@H]1O`, 2.41 µM (active).
`CCN1CCCN(c2nc(NC3CCN(C(C)C)CC3)c3cc(OC)c(OCCCN4CCCC4)cc3n2)CC1`: the Potency was 24.1 µM (active).
With `CCNC(=O)[C@H]1O[C@H](n2cnc3c(N)nc(NCCc4ccc(CCC(=O)O)cc4)nc32)[C@@H](O)[C@@H]1O`, the Potency result was “inactive”.
The same measure, in the same setting: the value for `COc1cc2c(NC3CCN(C(C)C)CC3)nc(N3CCCCC3)nc2cc1OCCCN1CCCC1` was 30.4 µM (active); that for `CCCC(=O)Nc1ncnc2c1ncn2[C@@H]1O[C@@H]2COP(=O)(O)O[C@H]2[C@H]1OC(=O)CCC` was “inactive”.
As for `Nc1nc(Cl)nc2c1ncn2[C@@H]1O[C@H](CO)C(O)[C@H]1O` (stereo partly specified), the Potency result was “inactive”.
On to `CNc1nc2c(N)ncnc2n1[C@@H]1O[C@@H]2COP(=O)(O)O[C@H]2[C@H]1O`, for which the Potency entry was “inactive”.
As to `CCCCC#Cc1nc(NC)c2ncn([C@@H]3O[C@@H](CO)[C@H](O)[C@H]3O)c2n1`, the Potency result is “inactive”.
On to `COc1cc2c(NC3CCN(C4CCCCC4)CC3)nc(N3CCCCC3)nc2cc1OCCCN1CCCCC1`, for which the Potency was 24.1 µM (active).
As to `COc1cc2c(NC3CCN(C(C)C)CC3)nc(N3CCCN(C(C)C)CC3)nc2cc1OCCCN1CCCCC1`, the Potency was 24.1 µM (active).
Regarding `Nc1nc2c([nH]c(=O)n2[C@@H]2O[C@H](CO)[C@@H](O)[C@H]2O)c(=O)[nH]1`, the activity change, negative = inhibition was 16.6% [at 6.3 µM].
With `COc1cc2c(NC3CCN(C4CCCCC4)CC3)nc(N3CCCCCC3)nc2cc1OCCOCCN(C)C`, the Potency is 24.1 µM (active).
Take `OCC1OC(n2cnc3c(NO)ncnc32)C(O)C1O` (stereo unspecified): the Potency is 3.83 µM (active).
Same read-out and setting: for `COc1cc2nc(N3CCOCC3)nc(NC3CC3)c2cc1OC` the value was 27.1 µM (active); for `NCCNC(=O)Cc1ccc(NC(=O)Cc2ccc(Nc3ncnc4c3ncn4[C@@H]3O[C@H](CO)[C@@H](O)[C@H]3O)cc2)cc1`, “inactive”; for `COc1cc2nc(N3CCN(C)CC3)nc(NCCC3CC3)c2cc1OC`, 24.1 µM (active).
`CSCC1OC(n2cnc3c(N)ncnc32)C(O)C1O` (stereo unspecified): the Potency result was “inactive”.
On to `Nc1ncnc2c1ncn2[C@@H]1O[C@H](C(=O)NC2CC2)[C@@H](O)[C@H]1O`, for which the Potency entry is “inactive”.
Regarding `COc1cc2c(NC3CCN(C)CC3)nc(N3CCCN(C)CC3)nc2cc1OCCCN1CCCC1`, the Potency is 27.1 µM (active).

The values above are taken from PubChem BioAssay AID1347142 (National Center for Advancing Translational Sciences (NCATS), 2019).
